Inconclusive results are not listed. The source made the active and inactive calls. The call rests on the fitted dose curve; in most records, active means well fitted inhibition curve with a large enough effect; inconclusive means small, poorly fitted or top-dose-only effect; inactive means no such curve, though single readings can be large or run the other way.
Target: RecQ-like DNA helicase BLM (Homo sapiens) (UniProt P54132)
Experiment: qHTS for Inhibitors of Bloom's syndrome helicase (BLM): Helicase DNA unwinding fluorescent orthogonal confirmatory assay for SAR
Conditions: fluorescence, orthogonal confirmation; series mostly up to 55.6 µM; activity change, negative = inhibition: at the top concentration
Outline: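 Gel-based orthogonal unwinding test: native PAGE separated substrate from single-stranded product of a fluorescent DNA duplex processed by purified BLM (2mM ATP, 50mM NaCl, room temperature). Bands were quantified and normalised against no-enzyme and no-inhibitor wells.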

RecQ-like DNA helicase BLM (Homo sapiens), sequence (P54132 whole entry, looked up): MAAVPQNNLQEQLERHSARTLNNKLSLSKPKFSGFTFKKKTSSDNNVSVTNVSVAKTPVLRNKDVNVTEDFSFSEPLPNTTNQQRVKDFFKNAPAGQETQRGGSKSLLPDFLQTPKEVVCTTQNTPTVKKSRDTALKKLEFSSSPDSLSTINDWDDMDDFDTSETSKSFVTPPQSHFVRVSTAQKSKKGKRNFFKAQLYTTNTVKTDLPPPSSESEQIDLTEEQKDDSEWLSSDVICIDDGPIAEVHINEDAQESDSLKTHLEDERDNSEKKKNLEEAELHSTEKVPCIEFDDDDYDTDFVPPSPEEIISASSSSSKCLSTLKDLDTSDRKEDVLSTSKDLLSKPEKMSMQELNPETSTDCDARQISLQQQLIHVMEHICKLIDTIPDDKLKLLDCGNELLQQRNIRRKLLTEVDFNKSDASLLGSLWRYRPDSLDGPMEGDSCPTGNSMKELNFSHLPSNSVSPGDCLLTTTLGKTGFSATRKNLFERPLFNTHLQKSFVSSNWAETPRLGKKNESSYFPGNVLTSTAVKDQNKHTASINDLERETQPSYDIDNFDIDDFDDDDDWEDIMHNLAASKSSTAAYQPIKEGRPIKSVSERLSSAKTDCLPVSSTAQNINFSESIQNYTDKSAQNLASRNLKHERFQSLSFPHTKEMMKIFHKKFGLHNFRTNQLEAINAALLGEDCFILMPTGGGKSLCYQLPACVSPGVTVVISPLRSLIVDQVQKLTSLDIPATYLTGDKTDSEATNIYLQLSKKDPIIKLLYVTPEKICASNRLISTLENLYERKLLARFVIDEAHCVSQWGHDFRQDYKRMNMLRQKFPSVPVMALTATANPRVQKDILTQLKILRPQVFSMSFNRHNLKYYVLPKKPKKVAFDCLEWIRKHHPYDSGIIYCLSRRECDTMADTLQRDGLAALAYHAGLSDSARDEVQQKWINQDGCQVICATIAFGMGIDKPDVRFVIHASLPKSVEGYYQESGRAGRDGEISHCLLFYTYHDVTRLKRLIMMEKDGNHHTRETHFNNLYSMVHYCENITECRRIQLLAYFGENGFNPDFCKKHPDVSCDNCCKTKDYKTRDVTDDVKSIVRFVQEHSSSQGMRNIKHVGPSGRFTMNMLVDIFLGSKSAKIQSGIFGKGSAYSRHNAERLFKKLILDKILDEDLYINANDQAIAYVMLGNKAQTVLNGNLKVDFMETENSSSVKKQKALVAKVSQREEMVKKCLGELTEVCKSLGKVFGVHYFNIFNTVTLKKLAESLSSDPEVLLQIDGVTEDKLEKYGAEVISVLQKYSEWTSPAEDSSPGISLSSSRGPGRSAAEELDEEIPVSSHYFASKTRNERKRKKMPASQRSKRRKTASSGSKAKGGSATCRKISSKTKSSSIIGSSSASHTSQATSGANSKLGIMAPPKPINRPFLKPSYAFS

SMILES	activity change, negative = inhibition	Potency
O=C(Nc1ccc2c(c1)OCCO2)Nc1nnc(-c2ccncc2)s1	8.77% (inactive)	
Cc1cc(NC(=O)Nc2nnc(-c3ccncc3)s2)ccc1C#N		3.16 µM (active)
CC(C)(C)NC(=O)Nc1nnc(-c2ccncc2)s1	5.44% (inactive)	
O=C(Nc1ccc(-c2cn[nH]c2)cc1)Nc1nnc(-c2ccncc2)s1		31.6 µM (active)
Cc1ccc(-c2nnc(NC(=O)Nc3ccc4ccccc4c3)s2)cc1	-1.64% (inactive)	
O=C(Nc1ccc(Br)c(Br)c1)Nc1nnc(-c2cccnc2)s1		3.55 µM (active)
O=C(Nc1ccc(F)c(F)c1)Nc1nnc(-c2ccncc2)s1		8.91 µM (active)
O=C(Nc1ccc(Cl)c(C(F)(F)F)c1)Nc1nnc(-c2ccncc2)s1		7.08 µM (active)
Cc1cc(NC(=O)Nc2nnc(-c3cccnc3)s2)ccc1Br		5.62 µM (active)
CCOC(=O)c1cccc(NC(=O)Nc2nnc(-c3ccncc3)s2)c1	10.3% (inactive)	
N#Cc1ccc(NC(=O)Nc2nnc(-c3ccncc3)s2)c(Cl)c1		11.2 µM (active)
O=C(Nc1ccc(Cl)c(Cl)c1)Nc1nnc(NC2CCNCC2)s1	80.4% (inactive)	
COc1ccc(NC(=O)Nc2ccc(-c3nc4ccccc4[nH]3)cc2)cc1OC	10.2% (inactive)	
O=C(Nc1ccc(-c2nc3ccccc3[nH]2)cc1)Nc1ccc2occc2c1	-6.03% (inactive)	
O=c1c(Nc2ccc(Cl)c(Cl)c2)c(Nc2nnc(-c3ccncc3)s2)c1=O		14.1 µM (active)
CC(C)(C)c1ccc(-c2nnc(NC(=O)Nc3ccc4ccccc4c3)s2)cc1	5.46% (inactive)	
O=C(NCc1ccc(Cl)c(Cl)c1)Nc1nnc(-c2ccncc2)s1		39.8 µM (active)
O=C(Nc1ccc(Cl)c(Cl)c1)Nc1ccc(-c2ccncc2)s1	5.54% [at 53.6 µM] (inactive)	
